Rows were chosen to be rich in hits. Some 4.8% of all compounds tested hit in one or more screens of this group.
SMARCA2 activ = increases SMARCA2 function in MMTV reporter cells | MG213 cells, MMTV-luciferase reporter, dexamethasone, overnight | activation, % at 9.1 µM | 370,000 tested, 1% active | AID 652017; in the data active means activation above about 7.8%;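 further: 0% = vehicle wells and 100% = reference activator wells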
hgDAF-12 ag = agonists of H. glycines DAF-12 nuclear receptor. HEK293 GAL4-hgDAF12 UAS-luciferase reporter, agonist luminescence; normalized to butyrate control. activation, % at 6.8 µM. 370,000 tested, 1.8% active. AID 687014;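 active means activation above a cutoff set at the mean of all screened compounds plus 3 SD, cut at about 10% in these data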;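 further: 0% = DMSO wells and 100% = sodium butyrate wells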
DAX1 inh-1 = NR0B1 (DAX1) inhibition | HEK293 Gal4-DAX1 luciferase reporter, luminescence | inhibition, % at 6.75 µM | 340,000 tested, 0.99% active;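 active means inhibition above the mean over all tested compounds plus 3 SD, cut at about 4.2% in these data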;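 further: 0% = DAX1-transfected cells with DMSO and 100% = empty-vector control cells with DMSO; inhibition shows as a rise in luminescence from relieved DAX1 repression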
ssDAF-12 act = activators of S. stercoralis DAF-12 nuclear receptor. 370,000 tested, 1% active. activation, % at 6.8 µM. HEK293 ssDAF-12/GRIP1 lit1-tk-luc reporter, luminescence; % of 3 µM dafachronic acid response;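 active means activation above the mean over all tested compounds plus 3 SD, cut at about 0.9% in these data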;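 further: 0% = DMSO-only wells and 100% = 3 µM delta7-dafachronic acid wells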
hcDAF-12 act = activators of H. contortus DAF-12 nuclear receptor; activation, % at 6.8 µM; AID 652067; HEK293 hcDAF-12 lit1-tk-luc reporter, luminescence; 0% DMSO, 100% Δ7-dafachronic acid; 370,000 tested, 1.4% active;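 active means activation above the mean of all tested compounds plus 3 SD, cut at about 5.5% in these data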;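 further: 100% = response to 3 µM Δ7-dafachronic acid high control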
DAX1 inh-2 = blocks DAX1 repression of SF-1 activated StAR promoter. HEK293T StAR-luciferase reporter, SF-1/DAX-1 repression relief. inhibition, % at 6.8 µM. 370,000 tested, 1.1% active. AID 652010;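 active means inhibition above the mean over all tested compounds plus 3 SD, cut at about 3.6% in these data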;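 further: 0% = DAX-1 cells with DMSO and 100% = cells lacking DAX-1 with DMSO; higher inhibition means more luminescence from relief of DAX-1 repression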
LXR ag = counter-screen for hcDAF-12 agonists: agonists of human LXR-beta | shares compounds with hcDAF-12 act | HEK293 Gal4-LXR tk-luc reporter, luminescence, 24 h; normalized: DMSO 0%, positive control 100% | activation, % at 6.8 µM | 3,400 tested, under 10 active;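 active means mean percent activation of the reporter above a cutoff set as the average over tested compounds plus their standard deviation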
Target sequence (P55055 whole entry, looked up, the tested form may be a part): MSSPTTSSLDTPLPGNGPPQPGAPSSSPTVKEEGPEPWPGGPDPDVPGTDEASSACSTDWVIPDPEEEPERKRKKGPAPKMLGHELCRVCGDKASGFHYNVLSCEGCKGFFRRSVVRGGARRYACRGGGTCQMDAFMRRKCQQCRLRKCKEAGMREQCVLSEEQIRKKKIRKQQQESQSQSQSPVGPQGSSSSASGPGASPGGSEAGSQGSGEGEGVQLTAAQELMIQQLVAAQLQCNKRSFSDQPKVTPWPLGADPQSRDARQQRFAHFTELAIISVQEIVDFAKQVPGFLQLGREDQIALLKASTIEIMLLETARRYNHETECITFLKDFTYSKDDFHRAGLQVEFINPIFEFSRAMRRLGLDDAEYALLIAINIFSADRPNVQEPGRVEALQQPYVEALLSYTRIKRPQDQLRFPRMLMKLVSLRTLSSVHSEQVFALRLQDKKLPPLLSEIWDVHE
hcDAF12 conf = confirmation of H. contortus DAF-12 agonists; shares compounds with hcDAF-12 act; HEK293 hcDAF-12 lit1-tk-luc reporter, luminescence; % of Δ7-dafachronic acid response; activation, % at 6.8 µM; 3,400 tested, 61% active; AID 743032;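 active means mean activation across triplicate tests above the threshold derived from the earlier primary screen, cut at about 5.5% in these data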;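 further: 0% = DMSO only wells and 100% = 3 µM Δ7-dafachronic acid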
The depositor's hits bear a star.

How did CSc1ccc(C2c3[nH]c4ccccc4c3CCN2C(=O)c2ccnn2C)cc1 (configuration not stated) do in these assays?
SMARCA2 activ: 4; hgDAF-12 ag: 7; DAX1 inh-1: 1; ssDAF-12 act: 2.0*; hcDAF-12 act: 10*; DAX1 inh-2: 0; LXR ag: 1; hcDAF12 conf: 8.3*

What do the screens show for `CCOc1ccc(NC(=O)c2cc3ccccc3cc2OC)cc1`?
SMARCA2 activ: 8; hgDAF-12 ag: 8; DAX1 inh-1: 6.3*; ssDAF-12 act: 0; hcDAF-12 act: 7.0*; DAX1 inh-2: 0; LXR ag: 1; hcDAF12 conf: 6.1*

What do the screens show for `O=C(Nc1ccccc1Cl)c1ccccc1Cl`?
SMARCA2 activ: 6; hgDAF-12 ag: 1; DAX1 inh-1: -1; ssDAF-12 act: -1; hcDAF-12 act: 0; DAX1 inh-2: -1

Results for Cc1cc(-c2ccc(F)cc2)nc2cc(C(N)=O)nn12 ?
SMARCA2 activ: -2; hgDAF-12 ag: 1; DAX1 inh-1: 0; ssDAF-12 act: -1; hcDAF-12 act: -3; DAX1 inh-2: -1

What do the screens show for `CCOC(=O)N(C)C[C@@H]1OCc2cn(nn2)CCCC(=O)N([C@H](C)CO)C[C@H]1C`?
SMARCA2 activ: -3; hgDAF-12 ag: 1; ssDAF-12 act: -1; hcDAF-12 act: -1; DAX1 inh-2: 0

How did O=S1(=O)c2ccc(Br)cc2OC[C@@H](c2ccccc2)N1Cc1cn(Cc2ccccc2)nn1 do in these assays?
SMARCA2 activ: 3; hgDAF-12 ag: 3; ssDAF-12 act: -1; hcDAF-12 act: -1; DAX1 inh-2: -1

Results for COCCc1nc2ccc(C(=O)N3CCCCC3COC)cc2o1 (configuration not stated) ?
SMARCA2 activ: -1; hgDAF-12 ag: 1; DAX1 inh-1: 1; ssDAF-12 act: 0; hcDAF-12 act: -3; DAX1 inh-2: 1

How did N#C/C(=N\Nc1ccc(F)cc1)C(=O)C1CC1 do in these assays?
SMARCA2 activ: -3; hgDAF-12 ag: 0; ssDAF-12 act: -1; hcDAF-12 act: 0; DAX1 inh-2: 0

What do the screens show for `O=C(COC(=O)c1ccco1)Nc1nc2ccc([N+](=O)[O-])cc2s1`?
SMARCA2 activ: -2; hgDAF-12 ag: -1; DAX1 inh-1: -1; ssDAF-12 act: -1; hcDAF-12 act: 0; DAX1 inh-2: 0

How did Oc1ccccc1-c1nc2c3ccccc3c3ccccc3c2[nH]1 do in these assays?
SMARCA2 activ: -1; hgDAF-12 ag: 4; DAX1 inh-1: 2; ssDAF-12 act: 0; hcDAF-12 act: 7.5*; DAX1 inh-2: -1; LXR ag: 0; hcDAF12 conf: 5

Results for CC(=O)c1ccc(NC(=O)c2onc(C)c2Cl)cc1 ?
SMARCA2 activ: 3; hgDAF-12 ag: 9; DAX1 inh-1: 0; ssDAF-12 act: 0; hcDAF-12 act: 7.8*; DAX1 inh-2: 3; LXR ag: 1; hcDAF12 conf: 6.4*

Results for C#CCNC(=O)C[C@H]1C[C@@]2(C(=O)OC)C(=C[C@H](COCc3ccccc3)O[C@@H]2C)N(Cc2ccc3c(c2)OCO3)C1=O ?
SMARCA2 activ: -6; hgDAF-12 ag: 1; ssDAF-12 act: -1; hcDAF-12 act: 3; DAX1 inh-2: -1

What do the screens show for `CCS(=O)(=O)Nc1ccc2c(c1)C(=O)N(C)[C@@H]1CC[C@H](CC(=O)OC)O[C@H]1CO2`?
SMARCA2 activ: 2; hgDAF-12 ag: 1; ssDAF-12 act: -1; hcDAF-12 act: 1; DAX1 inh-2: 1

Results for C/C(=N\NC(=O)c1ccccc1NC(=O)c1ccc(Cl)cc1)c1ccncc1 ?
SMARCA2 activ: 2; hgDAF-12 ag: 9; DAX1 inh-1: -3; ssDAF-12 act: 0; hcDAF-12 act: 11*; DAX1 inh-2: 3; LXR ag: 1; hcDAF12 conf: 5.8*

Results for CC(C)Oc1ccc(C(=O)Nc2nc3ccccc3[nH]2)cc1 ?
SMARCA2 activ: 2; hgDAF-12 ag: 2; DAX1 inh-1: -2; ssDAF-12 act: 0; hcDAF-12 act: 8.7*; DAX1 inh-2: 1; LXR ag: 0; hcDAF12 conf: -1

What do the screens show for `COc1ccccc1C(=O)Nc1cc(Cl)ccc1O`?
SMARCA2 activ: 1; hgDAF-12 ag: 3; DAX1 inh-1: 0; ssDAF-12 act: 0; hcDAF-12 act: 9.8*; DAX1 inh-2: 0; LXR ag: 0; hcDAF12 conf: 5.8*

Results for Cc1ccc(/C=C/C(=O)Nc2ncc(C)s2)o1 ?
SMARCA2 activ: 8; hgDAF-12 ag: 9; DAX1 inh-1: 2; ssDAF-12 act: 0; hcDAF-12 act: 7.2*; DAX1 inh-2: 3; LXR ag: 1; hcDAF12 conf: 5

How did c1ccc2c(c1)cnc1ccccc12 do in these assays?
SMARCA2 activ: 2; hgDAF-12 ag: -1; DAX1 inh-1: 0; ssDAF-12 act: -1; hcDAF-12 act: 0; DAX1 inh-2: 0

How did CC(C)c1ccc(NC(=O)c2sccc2-n2cccc2)cc1 do in these assays?
SMARCA2 activ: 3; hgDAF-12 ag: 12*; DAX1 inh-1: 0; ssDAF-12 act: 0; hcDAF-12 act: 11*; DAX1 inh-2: 1; LXR ag: 0; hcDAF12 conf: 8.9*

Results for Cc1ccc(-n2c(SCc3cccc4ccccc34)nnc2-c2ccccn2)cc1 ?
SMARCA2 activ: -4; hgDAF-12 ag: -3; ssDAF-12 act: -2; hcDAF-12 act: -1; DAX1 inh-2: -1

How did COCCNC(=S)NNc1ccccc1[N+](=O)[O-] do in these assays?
SMARCA2 activ: 1; hgDAF-12 ag: 2; DAX1 inh-1: 0; ssDAF-12 act: 0; hcDAF-12 act: 8.7*; DAX1 inh-2: -1; LXR ag: 0; hcDAF12 conf: 5

What do the screens show for `COc1ccc(CC(=O)Nc2ccc(NC(=O)c3ccccc3F)cc2)cc1`?
SMARCA2 activ: -2; hgDAF-12 ag: 1; DAX1 inh-1: 0; ssDAF-12 act: -2; hcDAF-12 act: 9.8*; DAX1 inh-2: 0; LXR ag: 0; hcDAF12 conf: 0

How did Cc1[nH]c2ccccc2c1CC(=O)Nc1ccc(Oc2cccnc2)cc1 do in these assays?
SMARCA2 activ: -3; hgDAF-12 ag: -2; ssDAF-12 act: 0; hcDAF-12 act: 2; DAX1 inh-2: 0

Results for CCCn1c(C)cc(C(=O)CN2C(=O)c3ccccc3C2=O)c1C ?
SMARCA2 activ: 7; hgDAF-12 ag: 11*; DAX1 inh-1: 1; ssDAF-12 act: 0.9*; hcDAF-12 act: 9.7*; DAX1 inh-2: 3; LXR ag: 1; hcDAF12 conf: 12*
